The source of these data is PubChem BioAssay (Tox21).

Inconclusive results are not listed. Values without a mark were called inactive. Active and inactive are the calls of the source. Unless noted, the call rests on the fitted dose curve; in most records, active means well fitted curve in the direction sought with a large enough effect in the repeat runs; inconclusive means weak or mixed curves; inactive means no such curve, though single readings can be large; an effect the other way counts as inactive or inconclusive.

A short description of experiment [1]: qHTS assay to identify small molecule agonists of the vitamin D receptor (VDR) signaling pathway - cell viability counter screen (AID 743224). Further: series mostly up to about 63 µM; on the % scale 0 is the no-effect control and ±100 the full control effect; nearly all actives have a fitted effect of over 50% in size. The method in brief:
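VDR-bla cells were preincubated 4 h at 37C/5% CO2, then exposed to compounds for 16 h. After the 2 h room-temperature bla FRET read, CellTiter-Glo was added to the same wells and luminescence read after 30 min.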

Experiment [2] is described as follows: qHTS assay to identify small molecule antagonists of the vitamin D receptor (VDR) signaling pathway - cell viability counter screen (AID 743225). Further: on the % scale 0 is the no-effect control and ±100 the full control effect; nearly all actives have a fitted effect of over 50% in size. The method in brief: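 VDR-UAS-bla HEK 293T cells were plated and incubated 4 h at 37C, then dosed with compound plus 3 nM (final) 1-alpha,25-dihydroxyvitamin D3 for 16 h. After the 2 h beta-lactamase read, viability in the same wells was read as CellTiter-Glo luminescence after 30 min at room temperature.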
On the technique in general: In qHTS, concentration-response curves come from the screen itself.

A short description of experiment [3]: qHTS assay to identify small molecule agonists of the NFkB signaling pathway - cell viability counter screen (AID 1159515; calls by dose curve; further: series mostly up to about 61 µM; on the % scale 0 is the no-effect control and ±100 the full control effect; nearly all actives have a fitted effect of over 55% in size). In outline:
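NFkB-bla ME-180 cells, 2,000/well, were plated overnight at 37 C, 5% CO2, then exposed to compounds in DMSO for 5 hr. After the bla FRET read, CellTiter-Glo was added to the same wells; luminescence was read after 30 min at room temperature.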

Experiment [4] is described as follows: qHTS assay to identify small molecule agonists of the endoplasmic reticulum stress response signaling pathway (AID 1159516; active means well fitted activation curve with a large enough effect in the signal ratio in the repeat runs, not every such curve was filed as active; the % refers to the signal ratio; further: on the % scale 0 is the no-effect control and ±100 the full control effect). In outline:
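CellSensor ESRE-bla HeLa cells, carrying a beta-lactamase reporter driven by the ER stress response element, were plated overnight and exposed to compounds for 5 hr at 37 C. Reporter activity was read as FRET substrate fluorescence after 2 hr at room temperature.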

Experiment [5] is described as follows: qHTS assay to identify small molecule agonists of the endoplasmic reticulum stress response signaling pathway - cell viability counter screen (AID 1159517; calls by dose curve; further: series mostly up to about 61 µM; on the % scale 0 is the no-effect control and ±100 the full control effect; nearly all actives have a fitted effect of over 50% in size). In outline: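 Cells, HeLa ESRE-bla; density, 1,500/well; dosing, 5 hr at 37 C, 5% CO2; readout, CellTiter-Glo luminescence after 30 min RT.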
A short description of experiment [6]: qHTS assay to identify small molecule antagonists of the retinoid-related orphan receptor gamma (ROR-gamma) signaling pathway - cell viability counter screen (AID 1159520). Further: on the % scale 0 is the no-effect control and ±100 the full control effect; nearly all actives have a fitted effect of over 50% in size. The method in brief: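 Cytotoxicity was read from cellular ATP (CellTiter-Glo luminescence) after 16 hr at 37 C with 1 uM doxycycline induction. The inducer was added 2 hr after compound transfer to Tet-on ROR gamma CHO cells.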

The target of experiment [7] is Nuclear receptor ROR-gamma (Homo sapiens) (UniProt P51449). The experiment can be described thus: qHTS assay to identify small molecule antagonists of the retinoid-related orphan receptor gamma (ROR-gamma) signaling pathway (AID 1159521; further: nearly all actives have a fitted effect of over 50% in size; further: potency means the concentration at half of the fitted maximal effect). The method in brief: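 Tet-on ROR-gamma CHO cells with ROR response element-luciferase reporter; compounds added 2 hr before 1 uM doxycycline induction, then 16 hr at 37 C. Antagonism scored as decreased ONE-Glo luminescence.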

Experiment [8] can be described thus: qHTS assay to identify small molecule agonists of the AP-1 signaling pathway - cell viability counter screen (AID 1159525; calls by dose curve; further: nearly all actives have a fitted effect of over 55% in size). In outline:
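Luminescent ATP readout (Cell Titer Glo, 30 min RT), normalised to DMSO and tetra n-octyl ammonium bromide controls. Cells were ME-180 AP-1-bla in 0.5% dialyzed FBS Opti-MEM, with a 5 h, 37 °C compound exposure.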

Experiment [9] in a line: qHTS assay to identify small molecule agonists of the AP-1 signaling pathway (AID 1159526; calls by dose curve; further: on the % scale 0 is the no-effect control and ±100 the full control effect).
The target of experiment [10] is Retinoic acid receptor RXR-alpha (Homo sapiens) (UniProt P19793). The experiment in a line: qHTS assay to identify small molecule agonists of the RXR signaling pathway (AID 1159527; calls by dose curve; further: on the % scale 0 is the no-effect control and ±100 the full control effect; nearly all actives have a fitted effect of over 35% in size). The method in brief:
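GeneBLAzer RXR-alpha-UAS-bla HEK 293T cells in 2% charcoal-stripped FBS medium were exposed to compounds for 16 hr at 37 C in agonist mode. Beta-lactamase reporter read as 460/530 nm FRET ratio after 2 hr substrate loading.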

The nature of experiment [11]: qHTS assay to identify small molecule agonists of the RXR signaling pathway - cell viability counter screen (AID 1159529). The method in brief: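 RXR-alpha-UAS-bla HEK 293T cells in medium with 2% charcoal-stripped FBS were pre-incubated 5 hr, then compound-treated 16 hr at 37 C. Viability was read by CellTiter-Glo luminescence in the same wells as the beta-lactamase assay, with tetraoctyl ammonium bromide as positive control.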

Experiment [12] in a line: qHTS assay to identify small molecule antagonists of the retinoid acid receptor (RAR) signaling pathway - cell viability counter screen (AID 1159551). Further: on the % scale 0 is the no-effect control and ±100 the full control effect; nearly all actives have a fitted effect of over 35% in size. In outline:
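C3RL4 cells were seeded overnight at 37 C, then treated with compounds plus 1 uM (final) retinol for 6 h at 37 C. Viability was read as ATP by CellTiter-Glo luminescence after 30 min at room temperature.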

The nature of experiment [13]: qHTS assay to identify small molecule antagonists of the retinoic acid receptor (RAR) signaling pathway (AID 1159552). The method in brief: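 Retinol signaling pathway inhibitors screened in C3RL4 RARE-luciferase reporter cells seeded overnight at 37 C, then compounds added with 1 uM (final) retinol as pathway substrate. After 6 hr at 37 C, luciferase luminescence read after 30 min at room temperature.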

Experiment [14] in a line: qHTS assay to identify small molecule agonists of the retinoic acid receptor (RAR) signaling pathway (AID 1159553). Further: on the % scale 0 is the no-effect control and ±100 the full control effect. In outline:
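C3RL4 cells carrying a RARE luciferase reporter were plated overnight at 37 C, then exposed to compounds in DMSO for 6 hr at 37 C and 5% CO2. Luminescence was read 30 min after luciferase reagent addition at room temperature.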

The nature of experiment [15]: qHTS assay to identify small molecule antagonists of the estrogen related receptor (ERR) signaling pathway - cell viability counter screen (AID 1224818).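 Further: series mostly up to about 46 µM; viability measured after 17.5 h of compound exposure; on the % scale 0 is the no-effect control and ±100 the full control effect.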 The method in brief:
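ERR reporter cells plated 6 h at 37 C/5% CO2, then compounds in DMSO pin-transferred and incubated 17.5 h at 37 C. Viability read as CellTiter-Fluor fluorescence after 30 min at 37 C.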

The nature of experiment [16]: qHTS assay to identify small molecule antagonists of the estrogen related receptor signaling pathway with the pleiotropic PPARgamma coactivator (PGC) cell viability counter screen (AID 1224822). In outline:
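PGC/ERR cells were seeded at 2,000 cells/well, rested 6 h at 37 C/5% CO2, then given compounds in DMSO by pin tool and incubated 17.5 h at 37 C. Viability came from CellTiter-Fluor fluorescence after 30 min.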

Chain of Retinoic acid receptor RXR-alpha (Homo sapiens) (P19793 whole entry, looked up): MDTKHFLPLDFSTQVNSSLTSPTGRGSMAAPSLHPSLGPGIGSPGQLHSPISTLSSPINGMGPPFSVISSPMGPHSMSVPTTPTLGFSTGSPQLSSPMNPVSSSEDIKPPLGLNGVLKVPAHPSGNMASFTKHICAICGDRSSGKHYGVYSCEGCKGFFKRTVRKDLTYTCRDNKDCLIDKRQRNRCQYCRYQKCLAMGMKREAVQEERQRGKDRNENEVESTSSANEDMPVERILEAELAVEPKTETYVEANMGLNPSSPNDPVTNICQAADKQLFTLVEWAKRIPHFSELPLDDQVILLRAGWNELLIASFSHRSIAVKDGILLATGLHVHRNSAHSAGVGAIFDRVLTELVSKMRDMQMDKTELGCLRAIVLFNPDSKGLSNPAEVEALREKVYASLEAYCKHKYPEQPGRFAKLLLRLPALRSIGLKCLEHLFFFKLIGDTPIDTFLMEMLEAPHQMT

`CC(=O)Nc1ccc(OCC(O)CNC(C)C)cc1` (stereo not given): the call in experiment [1], in experiment [2], in experiment [3], in experiment [4], in experiment [5] and in experiment [6] was inactive. In addition, the call in [8], in [9] and in [12] was inactive. Also, the Potency result in experiment [7], in experiment [10], in experiment [11] and in experiment [13] was “inactive” throughout.

For `NC(N)=NCCN1CCCCCCC1`, the activity change, negative = cytotoxicity in experiment [1] was -13.4% [at 0.55 µM]; in experiment [5] it was -3.02% [at 0.628 µM]; in [11], -2.51% [at 0.29 µM]; in [12], -0.855% [at 0.349 µM]. In addition, the viability change, negative = cytotoxic is -3.67% [at 0.628 µM] in experiment [2] and 8.04% [at 0.29 µM] in experiment [8]. Also, in [3], the activity, negative = cytotoxic is -1.12% [at 0.628 µM]. Moreover, the activation in [4] was 2.69% [at 0.628 µM]; in experiment [9] it was -7.76% [at 0.29 µM]; in experiment [10], 1.89% [at 0.29 µM]; in experiment [14], 0.885% [at 0.756 µM]. The activity, negative = cytotoxicity in experiment [6] was 6.85% [at 0.349 µM]. Besides, the activity change, negative = inhibition in [7] is 36.3% [at 0.35 µM]. Besides, the activity, negative = inhibition in [13] was 16.3% [at 0.349 µM].

Turning to `CC(=O)c1cnccn1`, the call in experiment [1], in [2], in [3], in experiment [4], in [5] and in [6] was inactive. Also, the molecule was called inactive in experiment [8], in [9] and in experiment [12]. The Potency result in [7], in [10], in experiment [11] and in [13] was “inactive” each time.

`Nc1ccn([C@@H]2O[C@H](CO)[C@@H](O)C2(F)F)c(=O)n1`: the call in experiment [1], in experiment [2], in experiment [3], in experiment [4], in experiment [5] and in experiment [6] was inactive. For the same molecule, the molecule was called inactive in experiment [8], in [9] and in experiment [12]. Moreover, the Potency in [7] was 237 nM (active). Moreover, the Potency result in experiment [10], in experiment [11] and in [14] was “inactive” throughout.

For `CC(C(=O)O)c1cccc(Oc2ccccc2)c1` (stereo not given), the result in experiment [1], in [2], in experiment [3], in [4], in experiment [5] and in experiment [6] was inactive. The molecule was called inactive in experiment [8], in experiment [9] and in experiment [12]. Also, the Potency entry in [7], in experiment [10], in experiment [11] and in experiment [14] was “inactive” in each case.

Turning to `COc1ccc2cc1Oc1cc3c(cc1OC)CC[N+](C)(C)[C@H]3Cc1ccc(cc1)Oc1c(OC)c(OC)cc3c1[C@@H](C2)[N+](C)(C)CC3`, the outcome in [1], in experiment [2], in experiment [3], in experiment [4], in [5] and in experiment [6] was inactive. Further, the call in experiment [8], in experiment [9] and in experiment [12] was inactive. Further, the Potency result in [7], in experiment [10], in experiment [11] and in experiment [14] was “inactive” each time.

Turning to `Cc1ccc(C(=O)c2ccccc2)cc1`, the molecule was called inactive in experiment [1], in [2], in [3], in experiment [4], in experiment [5] and in experiment [6]. In addition, the result in experiment [8], in [9] and in experiment [12] was inactive. Besides, the Potency entry in [7], in [10], in [11] and in [13] was “inactive” in each case.

In the case of `CN(C)C(=O)Oc1cccc([N+](C)(C)C)c1`, the outcome in experiment [1], in experiment [2], in [3], in experiment [4], in [5] and in [6] was inactive. For the same molecule, the molecule was classed as inactive in experiment [8], in [9], in [12], in experiment [15] and in experiment [16]. Also, the Potency entry in experiment [7], in [10], in experiment [11] and in [14] was “inactive” in each case.

For the molecule `CCCCOCCOC(=O)CCCCCCCCC(=O)OCCOCCCC`, the outcome in experiment [1], in [2], in experiment [3], in experiment [4], in [5] and in experiment [6] was inactive. For the same molecule, the molecule was called inactive in [8], in [9] and in [12]. The Potency result in experiment [7], in experiment [10], in experiment [11] and in experiment [13] was “inactive” in each case.
